High-throughput results deposited in PubChem by National Center for Advancing Translational Sciences (NCATS).
AmpC inh detg: inhibitors of E. coli AmpC beta-lactamase with detergent. AmpC hydrolysis of nitrocefin, absorbance 480 nm, 0.01% Triton. Potency, µM (series often up to 114 µM), usual class: inhibitors. 370,000 compounds, 0.041% hits. AID 485294; also: nearly all actives have a fitted effect of over 25% in size
Target sequence (P00811 whole entry, looked up): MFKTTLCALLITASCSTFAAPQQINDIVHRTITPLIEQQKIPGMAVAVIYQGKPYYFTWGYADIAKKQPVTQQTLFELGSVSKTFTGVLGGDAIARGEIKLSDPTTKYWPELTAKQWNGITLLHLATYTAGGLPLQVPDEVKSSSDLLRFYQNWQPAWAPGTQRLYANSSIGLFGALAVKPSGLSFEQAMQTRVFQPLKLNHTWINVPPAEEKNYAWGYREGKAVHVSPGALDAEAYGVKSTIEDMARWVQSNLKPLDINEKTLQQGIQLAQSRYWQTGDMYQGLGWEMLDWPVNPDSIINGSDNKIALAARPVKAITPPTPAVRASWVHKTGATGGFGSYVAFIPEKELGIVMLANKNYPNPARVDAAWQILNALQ
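20 mM phosphate pH 7.0 + 0.01% (detergent screen) or 0.0001% Triton X-100; 5.3 nM AmpC reagent; cpd preinc 15 min RT; nitrocefin (800 uM stock) to start; A480 q20 s × 4 min; Activity was normalised to no-enzyme and no-compound control wells.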
HCV inh: HCV inhibition; Potency, µM (titrated, usually from 41.8 µM), actives largely listed as inhibitors; AID 651820; Huh7.5.1 HCVcc-Cre infection, luciferase reporter, 44 h; 340,000 compounds, 3.4% hits
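HCVcc-Cre virus at an moi near 0.5 was added right after compound to cells cultured 4 h from seeding (1,000 cells/well). Luciferase activity was determined 44 h later, 15 min after substrate addition at RT.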
Pf growth 48h: inhibits P. falciparum growth in the first generation, 48 h | P. falciparum luciferase growth in erythrocytes, 48 h | Potency, µM (titrated, usually from 28.7 µM), usual class: inhibitors | 310,000 compounds, 5.9% hits | AID 504832
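Parasite viability was followed by luminescence of a genomically integrated firefly luciferase. Cultures held 0.1% parasitemia at 2% hematocrit (final), incubated under 5% CO2 at 37 C.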
AmpC no deterg: AmpC beta-lactamase inhibition without detergent; Potency, µM (doses to about 57.1 µM), actives largely listed as inhibitors; AmpC nitrocefin hydrolysis, absorbance 480 nm, 0.0001% Triton; P00811; 330,000 compounds, 0.52% hits; AID 485341; also: nearly all actives have a fitted effect of over 20% in size
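20 mM phosphate pH 7.0 + 0.01% (detergent screen) or 0.0001% Triton X-100; 5.3 nM AmpC reagent; cpd preinc 15 min RT; nitrocefin (800 uM stock) to start; A480 q20 s × 4 min; Activity was normalised to no-enzyme and no-compound control wells.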
Pf growth 96h: inhibits malaria parasite growth, 96 h; Potency, µM (top dose mostly 28.7 µM), hits mostly inhibitors; 320,000 compounds, 6.9% hits; P. falciparum luciferase reporter growth, 96 h
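Two parasite generations (96 h, 37 C, 5% CO2) of compound exposure in infected erythrocytes (0.05% parasitemia, 2% hematocrit). Luciferase-reporter P. falciparum; decreased luminescence indicates inhibited growth, aimed at apicoplast-acting delayed death.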
AMA1 RON2 block: AMA1-RON2 (P. falciparum) interaction inhibition. 360,000 compounds, 0.2% hits. Potency, µM (doses to about 58.2 µM), actives largely listed as inhibitors. AlphaScreen AMA1-biotinylated RON2 peptide binding; also: nearly all actives have a fitted effect of over 45% in size
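AMA1 (3D7) with his tag at 25 nM final met compounds first, then biotinylated RON2 peptide at 25 nM; detection used donor plus acceptor beads, 10 µg/mL apiece, read by AlphaScreen after 30 min at room temperature.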
HCV inh confirm: HCV inhibition, cherry-pick confirmation; shares compounds with HCV inh; HCVcc-Cre infectious virus cell assay, luciferase, inhibition; Potency, µM (series often up to 41.8 µM), usual class: inhibitors; 640 compounds, 78% hits; AID 720575; also: nearly all actives have a fitted effect of over 80% in size
HCV host tox: host cell cytotoxicity counter-screen for HCV inhibitors | AID 720576 | shares compounds with HCV inh | HCV host cell line cytotoxicity counterscreen | Potency, µM (top dose mostly 41.8 µM), actives largely listed as inhibitors | 640 compounds, 22% hits;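 also: 44 h compound exposure; nearly all actives have a fitted effect of over 55% in size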
Large screens that a line does not name were inactive (follow-up assays come after a bar, where shown). The list is not random: actives were taken first. Their share in the collection is about 11%. Calls follow the shape of the dose curve; as a rule, active = well fitted curve in the direction sought with a large enough effect; inconclusive = small, poorly fitted or top-dose-only effect, or another doubt; inactive = no such curve, though single readings can be large; an effect the other way counts as inactive or inconclusive.

NC(C(=O)O)[C@@H]1CC(Cl)=NO1 (stereo partly drawn)	Pf growth 96h inconclusive (no result: AmpC inh detg, HCV inh, AmpC no deterg, AMA1 RON2 block)
N#Cc1ccccc1Cn1c(=O)oc2ccccc21	none
O=C(c1cn(-c2ccccc2)nc1-c1cccc([N+](=O)[O-])c1)N1CCCCC1	HCV inh inconclusive, Pf growth 48h inconclusive | HCV inh confirm 11µM | HCV host tox inactive
CCCc1ccc(C2C3=C(CC(C)(C)CC3=O)NC3=C2C(=O)c2ccccc23)cc1 (stereo not drawn)	HCV inh 2.2µM, Pf growth 48h 9.3µM, Pf growth 96h 3.3µM, AMA1 RON2 block inconclusive | HCV inh confirm 11µM | HCV host tox inconclusive
O=S(=O)(Nc1ccc(-c2ccc(NS(=O)(=O)c3ccccc3)cc2)cc1)c1ccccc1	HCV inh 3.2µM (no result: AmpC inh detg, Pf growth 48h, AmpC no deterg, Pf growth 96h) | HCV inh confirm 13µM | HCV host tox inactive
CCOC(=O)C1=C(C)N=c2s/c(=C/c3ccco3)c(=O)n2C1c1cccc(OC)c1 (stereo not drawn)	AmpC inh detg inconclusive, HCV inh inconclusive, Pf growth 48h inconclusive, AMA1 RON2 block inconclusive | HCV inh confirm inconclusive | HCV host tox inactive
CCCCn1c(SCn2nnc3ccccc3c2=O)nc2cc(S(N)(=O)=O)ccc21	HCV inh inconclusive, Pf growth 48h inconclusive (no result: Pf growth 96h) | HCV inh confirm 0.0011µM | HCV host tox inactive
COc1ccc(S(=O)(=O)NCCc2sc(-c3cccnc3)nc2C)cc1OC	none (no result: HCV inh, Pf growth 48h, AmpC no deterg, Pf growth 96h, AMA1 RON2 block)
Cc1ccc(-n2c(SCC(=O)Nc3ccc(N4CCOCC4)cc3)nc3ccccc3c2=O)cc1	AmpC inh detg inconclusive, HCV inh inconclusive, Pf growth 48h inconclusive | HCV inh confirm inconclusive | HCV host tox inactive
Cc1ccc(CSc2nnc3[nH]c(=O)cc(C)n23)cc1	none (no result: HCV inh, Pf growth 48h, AmpC no deterg, Pf growth 96h, AMA1 RON2 block)
Cc1cccc(NC(=O)CSc2cn(CC(=O)N3CCCCCC3)c3ccccc23)c1	none (no result: HCV inh, Pf growth 48h, AmpC no deterg, Pf growth 96h, AMA1 RON2 block)
O=C(Nc1ccc(Cl)c(Cl)c1)Nc1nnc(CC2=CCCCC2)s1	HCV inh 2.8µM, Pf growth 48h inconclusive, Pf growth 96h inconclusive | HCV inh confirm 7µM | HCV host tox 7.9µM
OC(c1cc(-c2ccc(C(F)(F)F)cc2)nc(C(F)(F)F)c1)C1CCCCN1 (stereo not drawn)	HCV inh 5µM, Pf growth 48h 0.1µM, Pf growth 96h 0.0083µM | HCV inh confirm 14µM | HCV host tox inconclusive
O=C1c2oc3ccccc3c(=O)c2C(c2ccccc2)N1Cc1ccc2c(c1)OCO2 (stereo not drawn)	none (no result: HCV inh, Pf growth 48h, AmpC no deterg, Pf growth 96h, AMA1 RON2 block)
Cc1ccc(N=Nc2cc(C)ccc2N)cc1	HCV inh 3.2µM, AMA1 RON2 block 32µM | HCV inh confirm 3.1µM | HCV host tox inconclusive
CC(=O)c1ccc(NC(=O)c2cc(-c3ccc(C)s3)nc3ccccc23)cc1	none (no result: HCV inh, Pf growth 48h, AmpC no deterg, Pf growth 96h, AMA1 RON2 block)
CCN1/C(=C/c2ccc3cc(C)cc(C)c3[n+]2CC)Sc2cc(C)ccc21	HCV inh 7.1µM, Pf growth 48h 12µM, AMA1 RON2 block inconclusive | HCV inh confirm 7.9µM | HCV host tox 7.9µM
CC(C)Cc1ccc(C(C)C(=O)Nc2ccccc2O)cc1 (stereo not drawn)	HCV inh 4.5µM, Pf growth 48h inconclusive, AmpC no deterg 4µM | HCV inh confirm 4.4µM | HCV host tox 10µM
CSc1nc(C)c2c(n1)N(c1ccc(F)cc1)CC2	HCV inh inconclusive
CCn1c2c(c(=N)c3ccccc31)CCC2	HCV inh 8.9µM, Pf growth 48h inconclusive, Pf growth 96h inconclusive | HCV inh confirm 25µM | HCV host tox inconclusive
COc1ccc(S(=O)(=O)NCC(c2ccc(N(C)C)cc2)N2CCc3ccccc32)cc1F (stereo not drawn)	none (no result: HCV inh, Pf growth 48h, AmpC no deterg, Pf growth 96h, AMA1 RON2 block)
Nc1nc(F)nc2c1ncn2[C@@H]1O[C@H](CO)[C@@H](O)[C@H]1O	HCV inh 0.79µM, Pf growth 96h inconclusive (no result: AmpC inh detg, AmpC no deterg) | HCV inh confirm 2µM | HCV host tox 6.3µM
